Screening data from PubChem.
TDP1 cell noCPT: qHTS for Inhibitors of human tyrosyl-DNA phosphodiesterase 1 (TDP1): qHTS in cells in absence of CPT; DT40 Tdp1-/- hTDP1 cells, no CPT, ATP luminescence, 48 h; Potency, µM (titrated, usually from 46.2 µM), without a hit: at the top dose activity change, negative = growth inhibition, actives largely listed as inhibitors; 15% of 420,000 active; also: % is scaled to controls: 0 for no effect and ±100 for the full control effect; nearly all actives have a fitted effect of over 55% in size
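Camptothecin absent (DMSO only). Human TDP1-complemented DT40 knockout cells, 400 cells/well, 37 °C for minimum 48 hr; ATP measured via CellTiter-Glo, 30 min dark incubation, luminescence.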
ClpP mod: qHTS Assay for Activators of ClpP; ATP-dependent Clp protease proteolytic subunit (Bacillus subtilis (strain 168)), P80244; Potency, µM (titrated, usually from 57.5 µM), for inactives: top-dose activity change, negative = active; 1.9% of 340,000 active; AID 651965, 2013; purified B. subtilis ClpP, FRET peptide cleavage, 20 min; active = well fitted falling curve with a large enough effect; inconclusive = small, poorly fitted or top-dose-only effect; inactive = no such curve, though single readings can be large or run the other way; also: the source files actives as falling curves though it sought activators and does not explain the sign; nearly all actives have a fitted effect of over 65% in size
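Purified B. subtilis ClpP, 10 microg/mL final in Tris/HCl pH8 with KCl, BSA, glycerol and Tween-20, cleaved an Abz/nitrotyrosine-quenched decapeptide. Fluorescence (ex 320, em 430) was read at 0 and 20 min at room temperature. Delta was normalized to 5.8 microM ADEP and DMSO/no-enzyme controls.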
DT40 TDP1 CPT: DT40-hTDP1 cell growth loss with CPT; chicken DT40 Tdp1-/-;hTDP1 cells + 20 nM CPT, ATP luminescence, 48 h; 12% of 420,000 active; Potency, µM (highest dose often 46.2 µM), without a hit: at the highest dose activity change, negative = growth inhibition, hits mostly inhibitors; AID 686979; also: % is scaled to controls: 0 for no effect and ±100 for the full control effect; nearly all actives have a fitted effect of over 55% in size
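Chicken DT40 Tdp1-/- cells stably complemented with human TDP1 were seeded at 400 cells/well in medium containing 20 nM camptothecin, exposed to pin-transferred compounds, and grown at 37 °C for at least 48 hr. Viability was read as ATP luminescence.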
TDP1 block: inhibitors of human tyrosyl-DNA phosphodiesterase TDP1. 0.28% of 350,000 active. Q9NUW8. AID 485290. Potency, µM (titrated, usually from 130 µM), for the others: at the highest dose activity change, negative = inhibition, actives largely listed as inhibitors. recombinant TDP1, AlphaScreen DNA substrate cleavage; also: % is scaled to controls: 0 for no effect and ±100 for the full control effect; nearly all actives have a fitted effect of over 40% in size
Target sequence (Q9NUW8 whole entry, looked up): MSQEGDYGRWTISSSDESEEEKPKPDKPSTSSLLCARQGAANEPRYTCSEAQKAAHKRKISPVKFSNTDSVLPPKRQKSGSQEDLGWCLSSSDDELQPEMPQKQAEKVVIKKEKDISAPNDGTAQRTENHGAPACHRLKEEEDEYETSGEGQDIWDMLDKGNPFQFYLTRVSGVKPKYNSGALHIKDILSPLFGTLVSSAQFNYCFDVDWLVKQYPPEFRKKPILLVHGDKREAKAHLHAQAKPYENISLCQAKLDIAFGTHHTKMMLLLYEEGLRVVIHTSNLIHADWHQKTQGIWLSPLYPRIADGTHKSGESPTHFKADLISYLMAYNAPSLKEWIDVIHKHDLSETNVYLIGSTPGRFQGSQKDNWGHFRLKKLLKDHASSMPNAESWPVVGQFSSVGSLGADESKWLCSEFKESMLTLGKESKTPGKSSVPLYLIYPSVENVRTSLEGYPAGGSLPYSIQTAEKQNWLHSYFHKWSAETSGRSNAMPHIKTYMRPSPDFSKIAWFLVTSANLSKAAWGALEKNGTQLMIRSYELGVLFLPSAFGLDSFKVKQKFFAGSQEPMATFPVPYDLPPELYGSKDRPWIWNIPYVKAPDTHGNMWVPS
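Signal: AlphaScreen proximity between streptavidin donor and anti-FITC acceptor beads on intact substrate. Reaction: Tdp1 1 nM, substrate 15 nM final, 5 min RT after 15 min compound preincubation.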
Starred values were filed as active, the others as inactive; ? = inconclusive; / = no result given; [ ] = another dose, or the depositor's remark. Rows were chosen to be rich in hits. Some 17% of all compounds tested hit in one or more screens of this group. Unless noted, calls follow the shape of the dose curve; as a rule, active = well fitted curve in the direction sought with a large enough effect; inconclusive = small, poorly fitted or top-dose-only effect, or another doubt; inactive = no such curve, though single readings can be large; an effect the other way counts as inactive or inconclusive. Potency is read from the fitted curve at half-maximal effect.

SMILES	TDP1 cell noCPT	ClpP mod	DT40 TDP1 CPT	TDP1 block
COc1ccc(-n2c(C)nc3c(cnn3-c3ccc(C)cc3)c2=O)cc1	?	-4%	15µM*	2%
Cc1ccc(Cc2c(-c3ccc(C#N)cc3)nc3ccc(Br)cn23)cc1	?	-3%	21µM*	/
O=C(CSc1nnc(COc2ccc(Cl)cc2)o1)N(c1ccccc1)C1CCS(=O)(=O)C1 (stereo not drawn)	13µM*	-2%	?	/
O=C1C=CC(=O)N1c1ccc(Nc2ccccc2)cc1	5.8µM*	/	5.8µM*	/
Cc1cc(C)c(C)c(N=Nc2nc3ccccc3n2C)c1C	23µM*	/	?	11%
C=CCN1C(=O)/C(=C2/Sc3ccccc3N2CC)SC1=S	-21%	/	-23%	/
Cc1ccc(-n2ncc3c(N4CCC(C)CC4)ncnc32)cc1C	?	?	?	-5%
CC(=O)C1=C(c2ccc(Cl)c(Cl)c2)N(C(C)=O)n2c(nnc2-c2ccccc2)S1	?	-2%	?	5%
NS(=O)(=O)c1ccc(CCNC(=O)c2ccccc2[N+](=O)[O-])cc1	-20%	1%	-6%	5%
CCOC(=O)[C@]12CCCC=C1N(CCc1ccc(OC)c(OC)c1)C(=O)[C@H](CC(=O)NCCCN1CCCC1=O)C2	1%	-2%	8%	/
C(=N\Nc1nc(Nc2ccccc2)nc(Nc2ccccc2)n1)/c1cccnc1	10µM*	-1%	16µM*	5%
O=C(O)[C@@]1(CCCCCCOc2ccc(Cl)cc2)CO1	/	/	/	6%
Cc1nc(SCC(=O)Nc2ccccc2Cl)cc(-c2ccccc2)n1	-18%	-1%	-5%	-3%
CC(C)NC(=O)C1(C)CCCN1Cc1ccccc1C#N (stereo not drawn)	?	0%	?	/
O=C(OCCn1cncn1)c1cc2ccccc2oc1=O	-8%	28µM*	7%	-1%
C=CCn1c2ccccc2c2nnc(SCCN3CCCCC3)nc21	18µM*	0%	-26%	/
C=CC1C(N2CCOCC2)C(C)(C)S1(=O)=O (stereo not drawn)	?	-2%	23µM*	0%
Cc1nn(CC(=O)NCCc2ccc(Cl)cc2)c(=O)c2cc3cc(F)ccc3n12	-1%	-10%	-4%	3%
COc1ccc(CCC(=O)OCC(=O)Nc2c(C)n(C)n(-c3ccccc3)c2=O)cc1	4%	0%	4%	0%
COc1cccc(-c2nnn(CC(C)=O)n2)c1	-3%	1%	3%	-3%
COc1ccc(-c2nc3nc(C)cc(C)n3n2)cc1	?	16µM*	-1%	2%
CCNC(=O)/C(C#N)=C/c1c(N2CCN(c3ccc(OC)cc3)CC2)nc2c(C)cccn2c1=O	21µM*	/	?	/
COc1cccc(-c2noc(C3CC(=O)N(c4ccc(F)cc4)C3)n2)c1OC (stereo not drawn)	-7%	0%	-25%	2%
C=C1[C@H]2O[C@H]2[C@@H](OC(C)=O)[C@@]2(C)[C@@H](OC(C)=O)C[C@@H](OC(C)=O)[C@@](C)(O)[C@@H]2[C@@H](OC(C)=O)[C@@]2(O)[C@@H](C)C(=O)O[C@H]2[C@H]1Cl	-15%	-1%	-7%	/
COc1ccc(NC(=O)COc2ccccc2C(N)=O)cc1S(=O)(=O)N1CCCCC1	?	-1%	-10%	/
SMILES	TDP1 cell noCPT	ClpP mod	DT40 TDP1 CPT	TDP1 block
CC1CN(C(=O)CCC(=O)N2CCCCC2)c2cc(Cl)ccc2O1 (stereo not drawn)	16%	0%	-20%	0%
CC(=O)O[C@@]1(C(C)=O)CCC2C3CC(C)C4=CC(=O)CC[C@@]4(C)C3CC[C@]21C (stereo partly drawn)	/	/	/	10%[56.1 µM]
C=CC[C@H](CC(=O)N(CCO)Cc1ccccc1)C(=O)N[C@H](C)COC(=O)[C@@H](CC=C)Cc1ccc(F)cc1	21µM*	1%	?	1%
Cc1ccccc1Cn1nnc2c1C(=O)c1ccccc1C2=O	6.5µM*	-2%	8.2µM*	/
COc1cc2nc(N3CCCN(C)CC3)nc(Nc3ccncc3)c2cc1OC	7.9µM*	4%	3.2µM*	/
COc1ccccc1/C=C/C(=O)OCC(=O)NNC(=O)c1ccccc1	18µM*	?	-25%	1%
CCCCNC(=O)C1CCN(C(=O)N2CC(C)Oc3ccc(Cl)cc32)CC1 (stereo not drawn)	21µM*	1%	?	6%
COc1ccc(OC)c2c1C(=O)C(Cl)=C(Cl)C2=O	0.41µM*	0%	0.23µM*	/
COc1ccccc1OC(=O)c1cc2ccccc2oc1=O	-15%	/	42%	/
COc1cccc(/C=C2\SC(=S)N(CCC(=O)N3CCCCC3)C2=O)c1	4.1µM*	0%	6.5µM*	5%[56.1 µM]
COc1ccc(Cl)cc1Nc1cc(C)nc2ccccc12	15µM*	-4%	?	/
COc1cccc(N2CCN(C(=O)c3cc(-c4ccc(F)cc4)[nH]c3C)CC2)c1	21µM*	-1%	15µM*	/
COC(=O)c1ncn(C2OC(COC(C)=O)C(OC(C)=O)C2OC(C)=O)n1 (stereo not drawn)	-1%	-3%	6%	0%
Cc1ccc(/C=C2\CC(C)CC3=C2NC(=S)NC3c2ccc(C)cc2)cc1 (stereo not drawn)	15µM*	/	?	10%
Nc1ccc(C(=O)Nc2ccc(Nc3ccncc3)cc2)cc1	29µM*	2%	?	-1%
Cc1ccc(NC(=O)CCn2cnc3onc(-c4ccc(F)cc4)c3c2=O)c(Br)c1	-13%	0%	-13%	4%
Cc1ccccc1NC(=O)CSc1nc2cc3c(cc2cc1C)CCC3	3.7µM*	1%	4.6µM*	6%
COc1ccc(N=C2C(=O)N3CCCc4cccc2c43)cc1	?	87%	?	6%
CCC(C)Sc1c(C(C)C)cnc2c1c(=O)n(C)c(=O)n2C (stereo not drawn)	13µM*	-19%	23µM*	3%
COC(=O)C1=C(CS(=O)(=O)c2ccc(C)cc2C)NC(=O)NC1c1ccc(C)cc1 (stereo not drawn)	-3%	1%	-1%	1%
COc1ccc(NC(=O)c2cc(C3CC3)nc3c2c(C)nn3-c2ccccc2)c(OC)c1	?	1%	-20%	-5%
COc1ccc(OCc2cc(C(=O)NC(C)Cc3cccnc3)no2)c(Cl)c1 (stereo not drawn)	23µM*	1%	?	5%
COc1ccccc1S(=O)(=O)Nc1cc(C)nn1-c1ccc(C)cc1	-3%	/	10%	/
COc1ccc(N2CCN(C(=O)Oc3ccc([N+](=O)[O-])cc3)CC2)cc1	26µM*	0%	?	/
CSc1nnc(-c2ccccc2)o1	0%	-2%	-2%	-4%
CCCc1c(C(=O)N/N=C/c2ccco2)nnn1-c1nonc1N	15%	-13%	3%	-3%
